# Assay outcomes: PubChem, several laboratories
# Compounds with a hit are over-represented: about 3.9% of the library has one in this group of screens.
# Autofluor counter: compound fluorescence in toxin protease inhibitor counterscreen; compound autofluorescence counterscreen, microsphere flow cytometry; stronger effect = higher value; fluorescence intensity (concentration not given with the values); 3.1% of 360,000 active; AID 624483; in the data active = fluorescence intensity above about 16000; inconclusive = no clear call, values can overlap the other calls
# 3CLpro inhibitor: SARS-CoV 3CLpro protease inhibitors, primary screen, biochemical, quenched FRET | Replicase polyprotein 1ab (Severe acute respiratory syndrome coronavirus), P0C6X7 | recombinant SARS-CoV 3CLpro, quenched FRET peptide cleavage | inhibition, % at 6 µM | 0.14% of 290,000 active; in the data active = inhibition above about 12%
# VHR inh abs: VHR1 phosphatase inhibitors, primary screen, biochemical, absorbance, uHTS; Dual specificity protein phosphatase 3 (Homo sapiens), P51452; recombinant VHR phosphatase, pNPP absorbance; inhibition, % at 13.3 µM; 0.52% of 290,000 active; AID 1654, 2009; in the data active = inhibition above about 50%
# Target sequence (P51452 whole entry, looked up): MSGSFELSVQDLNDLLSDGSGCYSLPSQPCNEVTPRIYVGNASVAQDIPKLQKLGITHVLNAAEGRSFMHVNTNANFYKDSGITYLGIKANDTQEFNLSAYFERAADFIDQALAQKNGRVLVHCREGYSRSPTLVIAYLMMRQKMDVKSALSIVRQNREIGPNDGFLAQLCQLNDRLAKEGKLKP
# BoNT-F LC inh: BoNT/F light chain protease inhibitors, primary screen, biochemical, flow cytometry, MLPCN library. Botulinum neurotoxin type F light chain protease (Clostridium botulinum). Multiplex microsphere protease cleavage assay. AID 588497, 2011. 0.22% of 360,000 active. inhibition, % at 10 µM; in the data active = inhibition above about 35%, passing the limit was not always enough; inconclusive = no clear call, values can overlap the other calls; note: plate controls were buffer without enzyme for full effect and enzyme alone for no effect
# Anthrax LF prot: Bacillus anthracis LF protease inhibitors, primary screen, biochemical, multiplex microsphere, MLPCN library; inhibition, % at 10 µM; 0.12% of 360,000 active; multiplex microsphere protease cleavage assay; Lethal factor (Bacillus anthracis), P15917; note: plate controls were buffer without enzyme for full effect and enzyme alone for no effect
# BoNT-A LC inh2: BoNT/A light chain protease inhibitors, primary screen, biochemical, flow cytometry, MLPCN library; Botulinum neurotoxin type A light chain protease (Clostridium botulinum A str. ATCC 3502); multiplex microsphere protease substrate cleavage; inhibition, % at 10 µM; 0.17% of 360,000 active; AID 588499, 2011; note: plate controls were buffer without enzyme for full effect and enzyme alone for no effect
# * hit, by the source's call; ? = inconclusive; · = no result given. Cut-off read from the data, not from the text of the source, unless noted: active = inhibition above about 30%; inconclusive = no clear call, values can overlap the other calls; inactive = below that.
SMILES,Autofluor counter,3CLpro inhibitor,VHR inh abs,BoNT-F LC inh,Anthrax LF prot,BoNT-A LC inh2
COc1ccc(-c2c(C#N)c(N)nc3c2CCCC3)cc1OC,16197*,-0.3,·,0.8,-0.9,0.0
Cc1ccc(C(=O)N(CN2CCCC2=O)c2ccccc2)cc1,?,6.9,-7.0,-24.5,-27.5,-19.0
Cc1ccc(-c2n[nH]c(=S)n2/N=C/C=C/c2ccccc2[N+](=O)[O-])cc1,2967,9.9,21.8,-2.6,-2.4,0.6
CC(=O)N1CCc2cc(S(=O)(=O)NC(CC(C)C)C(=O)N3CCn4c3nc3ccccc34)ccc21 (stereo not drawn),21252*,4.5,13.2,-1.5,1.1,0.9
CC1(C)CC(=O)C(C=NCC(O)c2ccccc2)=C(O)C1 (stereo not drawn),20941*,2.0,9.9,-3.8,-1.4,-3.0
CCN(CC)CCCNC(=O)C1c2ccccc2Oc2ccccc21,5036,-2.3,5.0,3.9,3.0,1.2
Cn1nccc1/C=C(/C#N)S(=O)(=O)c1ccccc1,?,-2.7,-11.0,4.5,-7.7,-0.8
O=C(COC(=O)c1cccnc1)Nc1ccc(F)cc1,4165,-1.8,26.7,2.7,0.9,0.9
O=C(c1ccccc1)c1ccc(OCC(O)CN2CCN(S(=O)(=O)N3CCCCC3)CC2)cc1 (stereo not drawn),23589*,1.5,18.1,1.6,-0.4,0.5
COc1ccc(C(=O)CSc2nc3[nH]ncc3c(=O)[nH]2)cc1,2978,-1.9,2.3,-2.6,-2.0,-0.4
CCOC(=O)[C@]12CCC=C1N(Cc1cccc3ccccc13)C(=O)[C@H](CC(=O)NCC13CC4CC(CC(C4)C1)C3)C2,6510,·,·,-7.6,5.4,-0.8
CS(=O)(=O)N1N=C(c2ccc3nccnc3c2)CC1c1ccccc1 (stereo not drawn),24132*,-1.7,21.3,0.8,0.5,1.3
COc1ccc(CN2CCN(C(=O)CC(C)C)CC2)cc1Br,2992,-2.7,24.0,-9.0,-3.9,-1.6
CC(NC(=O)Nc1ccc2c(c1)OCO2)C1CCCO1 (stereo not drawn),23219*,-3.8,6.3,1.6,-1.4,1.0
Cc1c(Cl)cnc(NC(=O)COC(=O)c2cccc(S(=O)(=O)N3c4ccccc4CC3C)c2)c1Cl (stereo not drawn),2638,2.9,13.7,1.6,-1.3,-0.1
Cc1ccc(-n2ncc3c(=O)n(Cc4cccnc4)cnc32)cc1,19270*,-1.7,-6.2,-2.6,-2.7,0.6
CCC1CCCCN1C(=O)c1cc(COc2ccc(-n3cncn3)cc2)on1 (stereo not drawn),6419,-2.2,39.5,-3.9,-2.1,-1.1
COc1ccc(CC(=O)NCCc2ccc(S(N)(=O)=O)cc2)cc1,19944*,7.6,15.5,2.9,0.6,?
CCCCn1c(SCC(=O)N2CC(C)CC(C)C2)nc2cc(S(N)(=O)=O)ccc21 (stereo not drawn),11266,3.1,35.9,1.8,-2.4,0.1
COCCCNC(=O)C1c2ccccc2Oc2ccccc21,3595,1.1,27.2,41.5*,8.7,0.2
S=C(Nc1cccc(Cl)c1)Nc1cccc2cnccc12,1735,1.3,50.8*,-47.4,-5.2,1.1
Cc1cc2c(cc1C)C(c1cc(Br)ccc1F)CC(=O)N2 (stereo not drawn),2530,7.0,-1.2,0.7,-2.4,-0.3
CCCc1nc2cc(C)c(Br)c(C)n2c1Cc1ccsc1,6214,·,·,-7.1,1.7,0.7
CCc1ccc(CCC(=O)Nc2ccc(C)c(C)c2)o1,8496,-3.6,-8.7,-5.8,-2.8,-0.2
COc1cccc(-n2nnc3c(=O)n(CC(=O)NC4CCCC4)cnc32)c1,20217*,7.2,18.6,0.2,0.4,1.0
SMILES,Autofluor counter,3CLpro inhibitor,VHR inh abs,BoNT-F LC inh,Anthrax LF prot,BoNT-A LC inh2
COc1ccc(OCC(=O)Nc2ncc3c(n2)CC(C)(C)CC3=O)cc1,22939*,1.7,25.2,-4.2,-2.5,?
CCC(CC)C(=O)Nc1cccc(C(=O)NCCc2ccccc2)c1,4320,0.1,19.7,-7.5,-1.6,-1.3
O=C1CC(c2cccs2)c2cc3c(cc2N1)OCO3 (stereo not drawn),23380*,1.4,10.2,-8.1,-1.5,-3.0
O=C(NCCCCO)c1ccc2c3c(cccc13)CC2,4149,-0.3,44.3,-3.0,-2.1,0.1
Cc1ccc(S(=O)(=O)NCCOCCNS(=O)(=O)c2ccc(C)cc2)cc1,16362*,2.2,23.2,-0.4,1.5,0.2
Cc1ccc(O)c(CNc2nc3ccccc3n2C(C)C)c1,3526,1.9,6.5,37.7*,-2.0,-2.2
O=C(CN1CCN(Cc2ccc(F)cc2Cl)CC1)NCc1ccccc1,4180,-1.7,27.6,?,-9.2,-2.1
CCOC(=O)c1cc2c(=O)n3ccccc3nc2n(C(C)C)c1=NC(=O)c1c(-c2ccccc2Cl)noc1C,4242,-1.0,7.7,9.4,25.9,38.6*
CCN(CC)C(=O)c1cnn(-c2ccccc2)c1NC(=O)c1ccccc1F,20443*,2.8,11.8,7.3,-4.0,6.2
CC(C)n1c(=O)c2c(O)cc(=O)oc2c2ccccc21,21712*,6.3,22.8,3.7,-0.7,?
CCOC(=O)C1CCN(c2c(NCCCN(CC)c3ccccc3)c(=O)c2=O)CC1,21430*,7.0,5.6,-1.0,0.5,?
COc1ccccc1C(=O)Nc1ccc2oc(-c3ccc(F)cc3)nc2c1,17405*,-2.1,22.1,-1.1,-0.2,-1.9
COc1ccccc1NC(=O)CCSc1nc(C)cs1,4200,0.5,-7.9,-3.8,1.5,-2.4
CCCCN1C(=O)/C(=C2\SC(N3CCCCC3)=NC2=O)c2ccccc21,23186*,4.8,15.3,-3.0,-6.3,?
CC1CCc2[nH]nc(C(=O)O)c2C1 (stereo not drawn),20725*,-4.4,10.2,2.6,-8.3,1.7
COc1cccc(C(C2C(=O)CC(C)(C)CC2=O)C2C(=O)CC(C)(C)CC2=O)c1,3838,-0.3,-16.2,0.4,9.9,-1.7
CCOC(=O)N1CCN(c2cc3nccnc3cc2F)CC1,22764*,-2.7,1.8,-5.8,0.3,?
CCc1nc2ccc(C(=O)NCc3ccccc3OC)cn2c1N(C)Cc1ccc(N(C)C)cc1,4105,·,·,0.5,-7.7,-0.8
COc1ccc(CN2CN=C(Nc3nc4ccccc4s3)NC2)cc1,23311*,1.3,31.1,-4.6,-2.3,-3.6
CCC(C)n1nnc2c(=O)oc3ccccc3c21 (stereo not drawn),23717*,4.8,5.4,-1.1,0.1,0.4
CCOc1ccc(C(=O)N(CN2CCCC2=O)c2ccc(C)cc2)cc1,·,-1.5,0.9,·,·,·
Cc1cccc(Cn2cnc3c(nnn3Cc3ccccc3F)c2=O)c1,22956*,1.0,-0.7,1.3,-2.6,2.9
